Assay [1] is described as follows: P-glycoprotein substrates identified in KB-3-1 adenocarcinoma cell line, qHTS therapeutic library screen (AID 1346986). Also: nearly all actives have a fitted effect of over 60% in size. The method, boiled down:
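Compounds were tested in dose-response against KB-3-1 and KB-8-5-11 cells at 37 degree C for 72 h, and viability was measured by luminescence. AC50 values came from curve fitting with class-based activity calls.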

Assay [2] is described as follows: P-glycoprotein substrates identified in KB-8-5-11 adenocarcinoma cell line, qHTS therapeutic library screen (AID 1346987). Also: nearly all actives have a fitted effect of over 65% in size. As to activity change, negative = cytotoxicity: series mostly up to about 44 µM; % is scaled to controls: 0 for no effect and ±100 for the full control effect. The method, boiled down:
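P-gp-mediated resistance screen: KB-8-5-11 cells treated 72 h with compounds in dose-response. CellTiter-Glo viability.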
Background: qHTS replaces the single test concentration by a dilution series.

Each structure is given as a SMILES string. Records with an inconclusive call do not appear. A number with no mark means an inactive call. Calls of active or inactive are those of the source. Calls follow the shape of the dose curve; as a rule, active = well fitted curve in the direction sought with a large enough effect; inconclusive = small, poorly fitted or top-dose-only effect, or another doubt; inactive = no such curve, though single readings can be large; an effect the other way counts as inactive or inconclusive.

On to `O=c1[nH]ccc2cc(OC3CCNCC3)ccc12`, for which the Potency entry in assay [1] and in assay [2] was “inactive” throughout.
Turning to `COc1c2c(c(C)c3c1C(=O)OC3)OC1(C)CC(O)C34OC(OC)(OC3(C)C)C(O)CC4(C)C1C2` (configuration not stated), the Potency result in assay [1] and in assay [2] was “inactive” throughout.
For the molecule `CC(CO)C1CCC2(C)CC3C(CO)CC(O)C3C(C)(O)C/C=C/12` (configuration not stated), the Potency result in assay [1] and in assay [2] was “inactive” in each case.
In the case of `C=CC1C(OC2OC(CO)C(O)C(O)C2O)OC=C(C(=O)OC)C1CC(=O)OCC1C(C)C(O)CC1C(CO)COC(=O)CC1C(C(=O)O)=COC(OC2OC(CO)C(O)C(O)C2O)/C1=C\C` (configuration not stated), the outcome in assay [1] was “inactive [at 9.29 µM]”. Also, in assay [2], the activity change, negative = cytotoxicity is -0.744% [at 9.29 µM].
`CC(=O)CC1CCC(C(C)C(=O)OCC(O)CO)O1` (configuration not stated): the Potency entry in assay [1] and in assay [2] was “inactive” in each case.
Consider `CC(=O)O[C@@H]1[C@@H](OC(=O)/C=C/c2ccccc2)[C@@H](OC(C)=O)[C@H](O[C@H]2[C@@H]3C=CO[C@@H](O[C@@H]4O[C@H](CO)[C@@H](O)[C@H](O)[C@H]4O)[C@@H]3[C@@]3(CO)O[C@@H]23)O[C@H]1C`, for which the Potency entry in assay [1] and in assay [2] was “inactive” throughout.
Consider `CC(C)(O)/C=C/CC(C)(O)C1C(O)CC2(C)C3CCC4C(C)(C)C(=O)CCC4(C)C3CCC12C` (configuration not stated), for which the Potency result in assay [1] and in assay [2] was “inactive” each time.
For `CC(C)(C)NC(=O)[C@@H](c1cccnc1)N(C(=O)c1ccco1)c1ccc(C(C)(C)C)cc1`, the Potency result in assay [1] and in assay [2] was “inactive” throughout.
For the molecule `C=C[C@H]1[C@H](O[C@@H]2O[C@H](CO)[C@@H](O)[C@H](O)[C@H]2O)OC=C(C(=O)OC)[C@H]1CCOC(=O)c1cc(O)c(O)c(O)c1`, the Potency entry in assay [1] and in assay [2] was “inactive” in each case.
Turning to `CC1(C)CC[C@]2(C(=O)O[C@@H]3O[C@H](CO)[C@@H](O)[C@H](O)[C@H]3O)CC[C@]3(C)C(=CCC4[C@@]5(C)C[C@@H](O)[C@H](O)C(C)(C)C5CC[C@]43C)C2[C@@H]1O` (some centres not stated), the Potency result in assay [1] and in assay [2] was “inactive” each time.
Regarding `O=C1OCc2cc3cccc(O[C@@H]4O[C@H](CO)[C@@H](O)[C@H](O)[C@H]4O)c3c(O)c21`, the Potency entry in assay [1] and in assay [2] was “inactive” each time.
